Among the test systems are BT-549 breast; MDA-MB-435 melanoma; SW-620 colon; MCF7 breast; HCT-116 colon; HCC-2998 colon; KM12 colon.
Assay in all cases: NCI-60 one-dose screen, 48 h (100 = growth as untreated, 0 = no growth, -100 = all killed)
Details in all cases: 10 µM

The panel holds about 83,000 compounds, 20% with a hit somewhere; the sample as a whole holds those more often.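 Assay: single dose, 48 h. Readout: percent growth (0 = no net growth; negative = cell death). Active: <10.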 Values without a mark were called inactive. The source made the active and inactive calls.

As for `c1ccc(CO[C@H]2CO[C@H]3[C@@H]2OC[C@H]3OCc2ccccc2)cc1`, the growth in the test with BT-549 breast is 104%; in the test with MDA-MB-435 melanoma, 115%; in the test on SW-620 colon it was 107%; in the test with MCF7 breast, 101%; in the test on HCT-116 colon it was 105%; in the test with HCC-2998 colon it was 98%. For the same compound, the growth in the test on KM12 colon is 103%.
For the compound `N=C(N)c1ccc(-c2ccc(-c3cccs3)o2)cc1`, the growth in the test with BT-549 breast is 85.2%; in the test on MDA-MB-435 melanoma, -49.3% (active); with SW-620 colon it was -47.9% (active); with MCF7 breast it was 3.09% (active); in the test on HCT-116 colon, 7.25% (active); in the test with HCC-2998 colon it was -66% (active).
Consider `CC(=O)O[C@]1(C)CC[C@H]2[C@H](CNCCc3ccc(Cl)cc3)C(=O)O[C@@H]2C2=C(C)C(=O)C[C@H]21`, for which the growth in the test with BT-549 breast is 108%; in the test on MDA-MB-435 melanoma it was 88%; in the test on SW-620 colon, 82%; with MCF7 breast, 68.4%; in the test with HCT-116 colon, 83.9%; with HCC-2998 colon, 94.6%.
As to `N=C(N)c1ccc(-c2ccc(-c3cccs3)s2)s1`, the growth with BT-549 breast was 66.9%; in the test with MDA-MB-435 melanoma it was -88.5% (active); in the test with SW-620 colon it was -66.4% (active); with MCF7 breast, -65% (active); with HCT-116 colon, -87% (active); in the test on HCC-2998 colon it was -80.3% (active).
Regarding `CC(=O)c1nc2ccccc2n1CCN1CCN(C)CC1`, the growth in the test with BT-549 breast is 48.1%; with MDA-MB-435 melanoma, -80.2% (active); in the test with SW-620 colon, 29.6%; in the test on MCF7 breast it was 17.8%; in the test on HCT-116 colon it was 11%; with HCC-2998 colon, 37.9%. Besides, the growth in the test on KM12 colon is 14.1%.
Take `CCCCCCCCCCCCCCCCCCOCC(COCCOCC[N+]1(CCCCCC(=O)[O-])CCCC1)Oc1ncccn1` (centres undefined): the growth was 33.8% with BT-549 breast; 51.7% with MDA-MB-435 melanoma; 42.9% in the test on SW-620 colon; 25.7% in the test on MCF7 breast; 20.4% in the test with HCT-116 colon; 24.7% in the test on HCC-2998 colon. Also, the growth with KM12 colon is 15.2%.
In the case of `CC(=O)c1cc(Cl)ccc1O`, the growth in the test with BT-549 breast is 105%; with MDA-MB-435 melanoma, 101%; in the test with SW-620 colon it was 95.9%; in the test on MCF7 breast, 105%; with HCT-116 colon, 102%; in the test on HCC-2998 colon, 97.4%. The growth in the test on KM12 colon was 96.2%.
As for `COc1ccc(-c2nc(-c3nc4cc(Cl)c(Cl)cc4[nH]3)c3ccccn23)cc1`, the growth in the test with BT-549 breast was 71.9%; in the test on MDA-MB-435 melanoma, 65.2%; with SW-620 colon, 79.6%; with MCF7 breast it was 69.6%; in the test on HCT-116 colon, 24.8%; in the test with HCC-2998 colon, 76.4%.
Take `Cc1ccc(NC(=O)Nc2nc3ccccc3s2)cc1NC(=O)Nc1nc2ccccc2s1`: the growth in the test with BT-549 breast is 104%; with MDA-MB-435 melanoma, 97.1%; in the test with SW-620 colon, 102%; with MCF7 breast it was 64.6%; in the test on HCT-116 colon it was 84.9%; in the test with HCC-2998 colon, 93.4%. Further, the growth in the test with KM12 colon is 88.2%.
Turning to `CC1(C)Cc2c(sc3ncn4nc(-c5ccc(O)cc5)nc4c23)CO1`, the growth in the test on BT-549 breast is 65.1%; in the test with MDA-MB-435 melanoma it was 77.4%; in the test on SW-620 colon, 94.5%; with MCF7 breast it was 66.5%; with HCT-116 colon, 81.7%; in the test on HCC-2998 colon it was 118%.
Turning to `CCOC(=O)N1C/C(=C/c2ccc(Cl)cc2)C(=O)/C(=C/c2ccc(Cl)cc2)C1`, the growth was 81.5% in the test on BT-549 breast; 38.4% in the test with MDA-MB-435 melanoma; 1.52% (active) in the test on SW-620 colon; 5.24% (active) with MCF7 breast; -60.4% (active) in the test with HCT-116 colon; -59.8% (active) with HCC-2998 colon.
Take `CCOC(=O)N1C/C(=C/c2ccc(F)cc2)C(=O)/C(=C/c2ccc(F)cc2)C1`: the growth is -44.3% (active) with BT-549 breast; -47.4% (active) in the test with MDA-MB-435 melanoma; -66% (active) with SW-620 colon; -45.9% (active) in the test with MCF7 breast; -83.9% (active) with HCT-116 colon; -80.9% (active) with HCC-2998 colon.
In the case of `O=C(Nc1nc(-c2ccccc2Cl)cs1)c1cc(-c2ccc(Cl)cc2)nc2ccc(Cl)cc12`, the growth in the test with BT-549 breast is -9.33% (active); in the test with MDA-MB-435 melanoma, -46.9% (active); in the test with SW-620 colon, 26.7%; in the test with MCF7 breast, 11.2%; in the test with HCT-116 colon, 6.81% (active); in the test with HCC-2998 colon, 90.7%. In addition, in the test on KM12 colon, the growth is 12.4%.
With `COc1cccc(C(=O)Nc2ccc(CN3CCc4nc5cc(OC)c(OC)cc5cc43)cc2)c1`, the growth with BT-549 breast was 65%; in the test on MDA-MB-435 melanoma, 39.5%; with SW-620 colon, 59%; in the test on MCF7 breast it was 12%; in the test on HCT-116 colon it was 38.9%; in the test with HCC-2998 colon it was 14.1%. Also, the growth in the test with KM12 colon is 16.4%.
Turning to `O=[N+]([O-])c1ccc(N/N=C/c2cccc3ccccc23)nc1`, the growth with BT-549 breast was 106%; in the test on MDA-MB-435 melanoma it was 118%; with SW-620 colon it was 117%; in the test on MCF7 breast, 75.6%; with HCT-116 colon it was 95.8%; with HCC-2998 colon, 101%. Besides, in the test on KM12 colon, the growth was 99.1%.
For the compound `COc1ccc(N=C2C(=Nc3ccc(OC)cc3)N(c3ccc(N(C)C)cc3)C(=S)N2c2ccc(OC)cc2)cc1`, the growth in the test on BT-549 breast is 75.1%; in the test with MDA-MB-435 melanoma it was 86.5%; in the test on SW-620 colon, 94.7%; in the test on MCF7 breast, 84.9%; in the test on HCT-116 colon, 81.6%; in the test on HCC-2998 colon, 105%. In the test on KM12 colon, the growth was 86.8%.
Regarding `C=C(C(=O)c1ccccc1)C(NC(C)(C)C)c1ccccc1` (centres undefined), the growth in the test on BT-549 breast was 34.8%; with MDA-MB-435 melanoma, 7.63% (active); in the test on SW-620 colon, -19.7% (active); with MCF7 breast, 9.57% (active); in the test on HCT-116 colon it was -90.6% (active); in the test on HCC-2998 colon it was 1.14% (active). Further, the growth in the test with KM12 colon is 25.8%.
For the compound `C=C1c2c(C)nn(-c3ccc(OC)cc3)c2N(C)C23C[C@@H]1C1(C)c4c(C)nn(-c5ccc(OC)cc5)c4N(C)C(C)(C[C@H]12)C3` (some centres undefined), the growth in the test with BT-549 breast was 32.9%; in the test on MDA-MB-435 melanoma it was 34%; in the test with SW-620 colon it was 31.4%; in the test with MCF7 breast it was 20.8%; in the test with HCT-116 colon it was 16.7%; in the test with HCC-2998 colon, 34.9%. Moreover, in the test with KM12 colon, the growth was 28.6%.

The values above are taken from PubChem BioAssay (NCI).
